In the antibiotic and cytotoxicity screens of Wong et al. (2023) one finds cytotoxicity call data, which are given here for 17 compounds.

Screen size: about 39,000 compounds; about 3,300 (8.5%) were called active. This is one part of a sample in which actives are shown more often than they occur.

The assay has as its system HepG2. Nature of the assay: cytotoxicity call (relative viability < 0.9). The settings on record: 10 µM.
On to `C[C@@H]1CN([C@H](C)CO)S(=O)(=O)c2ccc(C#CC3CCCC3)cc2O[C@H]1CN(C)Cc1cncnc1`, for which the cytotoxicity call was “inactive”.

`CN1CCN(C(=O)c2nn(C)c3c2CCN(S(C)(=O)=O)C3)CC1`: the cytotoxicity call was “inactive”.

In the case of `C[C@@H]1CN([C@@H](C)CO)C(=O)c2cc(NC(=O)Nc3cccc4ccccc34)ccc2O[C@@H](C)CCCCO[C@H]1CN(C)CC1CCCCC1`, the cytotoxicity call is “active”.

With `COc1ccc(NC(=O)N(C)C[C@H]2OCCCC[C@@H](C)Oc3ccc(NS(=O)(=O)c4c(C)noc4C)cc3C(=O)N([C@H](C)CO)C[C@@H]2C)cc1`, the cytotoxicity call was “inactive”.

`C[C@@H]1CN([C@H](C)CO)C(=O)Cc2cc(NC(=O)CCC(F)(F)F)ccc2O[C@@H]1CN(C)Cc1ccc(C(F)(F)F)cc1`: the cytotoxicity call was “inactive”.

Consider `C[C@@H]1CN([C@@H](C)CO)S(=O)(=O)c2ccc(C#CC3CCCCC3)cc2O[C@H]1CN(C)C(=O)Cc1ccncc1`, for which the cytotoxicity call was “inactive”.

In the case of `CN(C)CCCNC(=O)C[C@@H]1CC[C@@H]2[C@@H](COc3ccc(NS(C)(=O)=O)cc3C(=O)N2C)O1`, the cytotoxicity call is “inactive”.

`C[C@@H]1CCCCO[C@@H](CN(C)C(=O)c2ccccc2)[C@@H](C)CN([C@H](C)CO)C(=O)c2cc(NC(=O)CCC(F)(F)F)ccc2O1`: the cytotoxicity call was “inactive”.

With `Cc1ccc(S(=O)(=O)Nc2cccc3c2O[C@@H](CN(C)Cc2ccc(Cl)c(Cl)c2)[C@@H](C)CN([C@H](C)CO)C3=O)cc1`, the cytotoxicity call is “inactive”.

Take `O=C1CCNc2cc3ccccc3cc21`: the cytotoxicity call is “active”.

As for `NCCc1c(C(=O)O)[nH]c2ccc(Br)cc12`, the cytotoxicity call is “inactive”.

As to `C[C@@H]1CCCCO[C@H](CN(C)C(=O)Cc2ccccc2)[C@@H](C)CN([C@H](C)CO)C(=O)c2cc(NS(=O)(=O)c3ccc(F)cc3)ccc2O1`, the cytotoxicity call is “inactive”.

For `CCOC(=O)c1c(C)cc(OC)cc1O`, the cytotoxicity call is “active”.

For the compound `C[C@@H]1CN([C@H](C)CO)S(=O)(=O)c2ccc(-c3cccc(F)c3)cc2O[C@H]1CN(C)S(C)(=O)=O`, the cytotoxicity call is “inactive”.

In the case of `COC(=O)[C@@H](C)S(=O)(=O)NC(=O)c1cnc2ccccn2c1=O`, the cytotoxicity call was “inactive”.

On to `COc1ccc(S(=O)(=O)N(C)C[C@@H]2Oc3ccc(NC(=O)Nc4ccc(Cl)c(Cl)c4)cc3CC(=O)N([C@@H](C)CO)C[C@@H]2C)cc1Cl`, for which the cytotoxicity call was “active”.

With `C[C@@H]1CN([C@H](C)CO)C(=O)c2cc(NS(=O)(=O)c3cccs3)ccc2O[C@H]1CN(C)Cc1ccc(Oc2ccccc2)cc1`, the cytotoxicity call was “inactive”.
